Data taken from PubChem BioAssay (NCATS).
Results filed as inconclusive are left out. Calls of active or inactive are those of the source. Unless noted, the call rests on the fitted dose curve; in most records, active means well fitted curve in the direction sought with a large enough effect; inconclusive means small, poorly fitted or top-dose-only effect, or another doubt; inactive means no such curve, though single readings can be large; an effect the other way counts as inactive or inconclusive.

Key:
[1] = target: Cytochrome P450 1A2 (Homo sapiens) (UniProt P05177); experiment: p450-cyp1a2 (AID 410; calls by dose curve; further: potency means the concentration at half of the fitted maximal effect)
Outline: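 Inhibition was calculated relative to 57 uM furafylline (full inhibition). The reaction used human CYP1A2 at 20nM with Luciferin-ME at its Km, 100uM, driven by an NADPH-regenerating system for 60 min at room temperature.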

[2] = Stat Signaling Pathway (AID 446; active means well fitted curve in either direction with a large enough effect, not every such curve was filed as active;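 further: ME-180 cervical cancer cells given 40 pM IL-6 alongside compound; SIE-controlled beta-lactamase reporter measured as 460/530 nm FRET emission ratio; on the % scale 0 is the no-effect control and ±100 the full control effect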)
Outline: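 ME-180 SIE-bla cells; overnight plating; cpd + IL-6 40 pM, 5 h, 37 C; LiveBLAzer 2.5 h RT; 460/530 nm emission ratio. Normalized to 300 pM IL-6 and 125 nM JAK inhibitor controls.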

[3] = target: Glucocorticoid receptor (Homo sapiens) (UniProt P04150); experiment: GR-GFP Redistribution (AID 450;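 active means compounds whose dose series gives a full or clear partial fitted curve of increased nuclear translocation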; further: potency means the concentration at half of the fitted maximal effect); settings: U2OS GR-GFP nuclear translocation, laser cytometry, 2 h
Glucocorticoid receptor (Homo sapiens), sequence (P04150 whole entry, looked up, the tested form may be a part): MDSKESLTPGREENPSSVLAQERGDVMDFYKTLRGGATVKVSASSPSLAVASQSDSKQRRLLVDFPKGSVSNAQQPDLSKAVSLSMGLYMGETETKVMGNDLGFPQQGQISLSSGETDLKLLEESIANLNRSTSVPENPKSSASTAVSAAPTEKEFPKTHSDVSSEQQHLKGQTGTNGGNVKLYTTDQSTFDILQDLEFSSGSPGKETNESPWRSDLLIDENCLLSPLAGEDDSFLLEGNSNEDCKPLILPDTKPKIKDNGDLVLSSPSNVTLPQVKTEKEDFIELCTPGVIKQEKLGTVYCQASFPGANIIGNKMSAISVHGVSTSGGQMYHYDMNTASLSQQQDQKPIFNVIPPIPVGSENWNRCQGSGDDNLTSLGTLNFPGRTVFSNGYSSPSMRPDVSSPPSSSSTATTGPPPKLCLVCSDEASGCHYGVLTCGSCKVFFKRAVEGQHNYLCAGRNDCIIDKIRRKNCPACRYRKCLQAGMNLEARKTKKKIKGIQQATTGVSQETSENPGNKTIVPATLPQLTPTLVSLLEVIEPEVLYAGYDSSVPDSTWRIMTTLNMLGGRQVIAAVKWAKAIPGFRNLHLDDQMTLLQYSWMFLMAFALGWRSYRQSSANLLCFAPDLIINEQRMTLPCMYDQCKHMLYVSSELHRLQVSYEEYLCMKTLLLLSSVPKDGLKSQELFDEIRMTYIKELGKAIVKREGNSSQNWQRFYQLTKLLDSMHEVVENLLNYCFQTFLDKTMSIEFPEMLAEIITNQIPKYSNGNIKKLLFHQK

[4] = target: Glucocorticoid receptor (Homo sapiens) (UniProt P04150); experiment: GR-EFC Redistribution (AID 451; calls by dose curve; further: potency means the concentration at half of the fitted maximal effect); settings: CHO-K1 GR-EFC translocation, beta-gal luminescence, 2 h
Outline: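 CHO-K1 cells expressing nuclear EA and GR-ED fragments of b-gal; compounds titrated up to 46 uM final, 2 h at 37 C. GR nuclear translocation read as complemented b-gal luminescence after 1 h RT detection.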

[5] = target: 3',5'-cyclic-AMP phosphodiesterase 4B (Homo sapiens) (UniProt Q07343); experiment: qHTS Assay for Inhibitors of PDE-IV (AID 607; active means well fitted activation curve with a large enough effect in the main read-out, with a control signal flat, not every such curve was filed as active; further: % of control where 0% means no effect)
3',5'-cyclic-AMP phosphodiesterase 4B (Homo sapiens), sequence (Q07343 whole entry, looked up): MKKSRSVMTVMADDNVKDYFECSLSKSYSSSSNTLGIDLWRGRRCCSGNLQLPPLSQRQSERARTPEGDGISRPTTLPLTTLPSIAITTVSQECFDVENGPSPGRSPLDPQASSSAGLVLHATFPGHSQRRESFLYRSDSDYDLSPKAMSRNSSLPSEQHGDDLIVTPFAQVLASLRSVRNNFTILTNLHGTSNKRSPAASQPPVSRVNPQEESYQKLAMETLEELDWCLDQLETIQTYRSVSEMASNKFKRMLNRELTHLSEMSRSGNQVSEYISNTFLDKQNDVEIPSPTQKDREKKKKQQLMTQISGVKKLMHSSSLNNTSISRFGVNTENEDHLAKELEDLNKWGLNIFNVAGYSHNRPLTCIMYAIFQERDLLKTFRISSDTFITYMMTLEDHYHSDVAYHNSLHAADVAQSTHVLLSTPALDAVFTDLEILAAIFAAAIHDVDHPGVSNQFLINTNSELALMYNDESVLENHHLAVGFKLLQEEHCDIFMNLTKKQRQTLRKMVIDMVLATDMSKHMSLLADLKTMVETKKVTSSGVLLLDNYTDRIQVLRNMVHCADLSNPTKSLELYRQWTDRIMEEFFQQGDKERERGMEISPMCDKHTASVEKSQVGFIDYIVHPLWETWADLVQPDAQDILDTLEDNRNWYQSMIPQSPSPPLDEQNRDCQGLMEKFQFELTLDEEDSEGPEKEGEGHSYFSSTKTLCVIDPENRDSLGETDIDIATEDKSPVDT
Outline: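 ACTOne HEK293 cells carry a modified cAMP-gated CNG channel and express endogenous PDE4; plated 1000 cells/well, compounds up to 22.9 uM final. Membrane-potential dye fluorescence (ex 535/em 590) was read; parental cells received 10 uM forskolin + 100 uM RO 20-1724.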

[6] = target: Guanine nucleotide-binding protein G(i) subunit alpha-1 (Homo sapiens) (UniProt P63096); experiment: qHTS Assay for Inhibitors of RGS12 GoLoco Motif Activity (Green Fluorophore) (AID 879);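 further: 0% = labeled peptide with Gαi1 and full inhibition = labeled peptide alone without protein; negative values mean loss of peptide binding seen as reduced polarization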
Outline: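 Fluorescence polarization assay: 50 nM Gαi1 with 10 nM FITC-labeled RGS12 GoLoco peptide in 10 mM Tris pH 7.5, 150 mM NaCl, 0.1 mM GDP, 0.05% NP40, 10 min at room temperature with compound.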

[7] = target: Cytochrome P450 3A4 (Homo sapiens) (UniProt P08684); experiment: qHTS Assay for Activators of Cytochrome P450 3A4 (AID 885); further: nearly all actives have a fitted effect of over 65% in size
Cytochrome P450 3A4 (Homo sapiens), sequence (P08684 whole entry, looked up): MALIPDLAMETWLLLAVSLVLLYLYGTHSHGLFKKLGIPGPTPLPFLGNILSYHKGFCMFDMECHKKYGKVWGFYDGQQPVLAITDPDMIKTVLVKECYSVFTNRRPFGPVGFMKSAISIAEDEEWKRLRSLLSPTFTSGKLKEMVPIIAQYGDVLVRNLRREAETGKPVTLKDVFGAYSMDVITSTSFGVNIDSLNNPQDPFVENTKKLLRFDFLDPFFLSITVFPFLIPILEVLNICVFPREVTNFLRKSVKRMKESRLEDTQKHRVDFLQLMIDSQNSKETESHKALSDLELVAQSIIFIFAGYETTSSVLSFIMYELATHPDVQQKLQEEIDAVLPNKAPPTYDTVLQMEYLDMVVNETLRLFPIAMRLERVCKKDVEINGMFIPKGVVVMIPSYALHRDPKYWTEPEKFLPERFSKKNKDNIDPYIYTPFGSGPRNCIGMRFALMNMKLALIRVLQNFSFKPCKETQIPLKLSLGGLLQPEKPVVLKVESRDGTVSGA
Outline: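 20nM CYP3A4 + 25uM Luciferin-PPXE (=KM), 200mM KPO4; cpd 10 min RT; NADPH regen, 60 min RT; stop w/ detection buffer, 20 min; luminescence. Normalized to 57 uM ketoconazole.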

[8] = qHTS Assay for Identification of Small Molecule Antagonists for Thrombopoietin (TPO) Signaling Pathway (AID 918); settings: TPO-dependent cell signaling reporter, antagonist mode; further: potency means the concentration at half of the fitted maximal effect; nearly all actives have a fitted effect of over 60% in size
Outline: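 First, Ba/F3 reporter cells expressing human TPO receptor were held overnight without IL-3. Next, compound and 26 pM TPO were added. After 24 hrs incubation at 37 C, luciferase luminescence under the Glycoprotein IIb promoter was recorded.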

[9] = target: Pyruvate kinase (Leishmania mexicana) (UniProt Q27686); experiment: qHTS Validation Assay for Inhibitors of Leishmania Mexicana Pyruvate Kinase (AID 945);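 further: 0% = DMSO only neutral control wells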
Pyruvate kinase (Leishmania mexicana), sequence (Q27686 2-499 E452W): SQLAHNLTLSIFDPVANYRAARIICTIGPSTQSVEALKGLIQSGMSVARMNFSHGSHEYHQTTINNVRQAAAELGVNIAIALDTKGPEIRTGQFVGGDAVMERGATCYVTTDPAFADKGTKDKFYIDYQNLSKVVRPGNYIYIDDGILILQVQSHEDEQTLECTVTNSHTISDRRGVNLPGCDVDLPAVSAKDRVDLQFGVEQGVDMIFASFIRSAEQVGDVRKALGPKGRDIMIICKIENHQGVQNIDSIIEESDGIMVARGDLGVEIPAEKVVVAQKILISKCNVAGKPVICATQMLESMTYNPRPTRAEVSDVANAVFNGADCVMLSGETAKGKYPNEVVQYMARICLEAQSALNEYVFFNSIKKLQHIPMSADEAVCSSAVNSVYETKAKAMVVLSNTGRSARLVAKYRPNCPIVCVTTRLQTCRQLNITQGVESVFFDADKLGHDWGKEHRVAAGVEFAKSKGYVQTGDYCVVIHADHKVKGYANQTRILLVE
Outline: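 Substrate mix (0.5 mM PEP, 0.1 mM ADP, 7 mM MgCl2, 50 mM KCl, pH 7.2 imidazole) received compound by pin tool, then 0.2 nM LmPYK E451W. After 1 h at room temperature, PKLight was added and luminescence measured.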

[10] = target: Pyruvate kinase PKM (Homo sapiens) (UniProt P14618); experiment: qHTS Assay for Activators of Human Muscle Pyruvate Kinase (AID 954; active means well fitted curve in the direction sought with a large enough effect, not every such curve was filed as active;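 further: 0% = uninhibited enzyme and -100% = no enzyme or full thiadiazolimine inhibition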)
Outline: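 Luminescence from a luciferase ATP-detection/stop reagent reported PKM2 activity. Reactions contained 0.1 nM purified human enzyme, 0.5 mM PEP, 0.1 mM ADP and 7 mM MgCl2 at pH 7.2, run 1 h at RT.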

[11] = target: Alpha-galactosidase A (Homo sapiens) (UniProt P06280); experiment: Counterscreen for Glucocerebrosidase Inhibitors: qHTS Assay for Human alpha-Galactosidase at pH 4.5 (AID 992); further: 0% is about no effect
Outline: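 Enzyme at 2 nM final was combined with compound (0.7 nM to 77 uM) and 80 uM 4-methylumbelliferyl alpha-D-galactopyranoside in 50 mM citric acid, 0.005% Tween-20, pH 4.5. After 20 min at room temperature, fluorescence was read (Ex 365/Em 440 nm); AC50 came from Hill fits.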

[12] = target: alpha-glucosidase (Oryza sativa, rice) (UniProt Q653V4); experiment: Counterscreen for Glucocerebrosidase Inhibitors: qHTS Assay for Rice alpha-Glucosidase at pH 5.0 (AID 997);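 further: 0% = full activity with enzyme and -100% = basal without enzyme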
Outline: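 Rice alpha-glucosidase (4 nM final) with 400 uM 4-methylumbelliferyl-alpha-D-glucopyranoside in citrate buffer pH 5.0, 20 min at room temperature, stopped at pH 10; fluorescence 365/440 nm, compounds 0.7 nM–77 uM, AC50 from Hill fits.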

[13] = target: DNA repair nuclease/redox regulator APEX1 (Homo sapiens) (UniProt P27695); experiment: qHTS Validation Assay for Inhibitors of the Human Apurinic/apyrimidinic Endonuclease 1 (APE1) (AID 1705;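 further: TAMRA fluorescence gain over two minutes as APE1 cuts a quenched THF abasic duplex; series mostly up to about 57 µM; on the % scale 0 is the no-effect control and ±100 the full control effect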)
DNA repair nuclease/redox regulator APEX1 (Homo sapiens), sequence (P27695 whole entry, looked up): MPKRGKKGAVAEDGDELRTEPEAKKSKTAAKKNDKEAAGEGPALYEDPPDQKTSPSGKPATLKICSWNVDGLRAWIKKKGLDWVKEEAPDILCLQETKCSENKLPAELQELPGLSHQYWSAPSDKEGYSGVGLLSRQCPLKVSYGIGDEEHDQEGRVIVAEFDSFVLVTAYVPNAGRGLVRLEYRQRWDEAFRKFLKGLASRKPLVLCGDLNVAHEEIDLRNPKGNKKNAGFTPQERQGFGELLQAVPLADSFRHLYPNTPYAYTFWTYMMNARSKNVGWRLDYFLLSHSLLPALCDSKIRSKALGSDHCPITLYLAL
Outline: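 qHTS, 1536-well. APE1 + cpd 15 min RT → 50 nM TAMRA/BHQ-2 THF-abasic dsDNA substrate → kinetic fluorescence, 3 reads/60 s; delta(read3−read1) = reaction progress. No-enzyme buffer = negative control.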

[14] = Counterscreen for APE1 Inhibitors: Fluorescent Dye Displacement Validation Assay (AID 1707);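 further: plate controls were ThO with dsDNA and no compound for no effect and ThO without dsDNA for full effect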
Outline: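 Thiazole Orange displacement from dsDNA: 250 nM ThO with 50 nM TAMRA-labelled abasic-site (tetrahydrofuran) duplex in 50 mM Tris-HCl pH7.5, 50mM NaCl, 2 mM MgCl2, 0.01% Tween-20. Loss of endpoint fluorescence (ex 480 nm, em 540 nm) flags DNA binders.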

[15] = qHTS for differential inhibitors of proliferation of Plasmodium falciparum line 7G8 (AID 1815);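 further: potency means the concentration at half of the fitted maximal effect; parasite growth measured after three days of incubation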
[16] = qHTS for differential inhibitors of proliferation of Plasmodium falciparum line GB4 (AID 1816); settings: Potency: Plasmodium falciparum GB4 proliferation inhibition;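 further: potency means the concentration at half of the fitted maximal effect; parasite growth measured after 72 h incubation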
[17] = qHTS for differential inhibitors of proliferation of Plasmodium falciparum line D10 (AID 1877);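 further: potency means the concentration at half of the fitted maximal effect; parasites grown with compound for 72 h before DNA staining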
[18] = qHTS for differential inhibitors of proliferation of Plasmodium falciparum line W2 (AID 1883); settings: Potency: Plasmodium falciparum W2 proliferation inhibition;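 further: potency means the concentration at half of the fitted maximal effect; parasites grown with compound for 72 h before lysis and staining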
[19] = qHTS for differential inhibitors of proliferation of Plasmodium falciparum line HB3 (AID 1886); settings: Potency: Plasmodium falciparum HB3 proliferation inhibition;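 further: potency means the concentration at half of the fitted maximal effect; parasites grown with compound for 72 h before SYBR Green readout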
[20] = target: ATP-dependent DNA helicase Q1 (Homo sapiens) (UniProt P46063); experiment: qHTS Validation Assay for Inhibitors of RecQ-Like Dna Helicase 1 (RECQ1) (AID 2353);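 further: plate controls were DMSO vehicle for no effect and enzyme-free control for full effect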
ATP-dependent DNA helicase Q1 (Homo sapiens), sequence (P46063 whole entry, looked up): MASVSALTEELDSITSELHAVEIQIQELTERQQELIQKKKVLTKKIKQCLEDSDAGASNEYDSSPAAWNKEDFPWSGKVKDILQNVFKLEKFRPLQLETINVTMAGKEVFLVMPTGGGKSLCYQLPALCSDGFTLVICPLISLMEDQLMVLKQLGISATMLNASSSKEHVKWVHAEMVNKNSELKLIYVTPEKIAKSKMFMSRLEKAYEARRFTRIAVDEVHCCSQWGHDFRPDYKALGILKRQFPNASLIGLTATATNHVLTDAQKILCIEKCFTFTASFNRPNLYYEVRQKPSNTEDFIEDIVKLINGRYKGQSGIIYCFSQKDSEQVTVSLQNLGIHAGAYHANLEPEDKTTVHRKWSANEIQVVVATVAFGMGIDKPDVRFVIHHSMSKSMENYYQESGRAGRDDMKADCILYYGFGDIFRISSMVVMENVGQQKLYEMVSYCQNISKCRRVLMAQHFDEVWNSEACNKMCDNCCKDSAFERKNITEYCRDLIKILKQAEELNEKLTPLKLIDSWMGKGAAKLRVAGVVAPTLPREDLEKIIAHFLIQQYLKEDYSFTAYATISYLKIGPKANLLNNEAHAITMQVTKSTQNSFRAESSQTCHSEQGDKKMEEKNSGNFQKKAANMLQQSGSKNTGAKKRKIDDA
Outline: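 50 nM RECQ1T1 preincubated 15 min with compound in Tris pH 8.0 buffer with MgCl2, DTT, Tween-20 and 2.5 ug/ml poly(dI-dC); started with 200 nM TAMRA/BHQ-2 forked duplex and 2 mM ATP. Unwinding read as fluorescence (525/598 nm), two reads 2 h apart.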

[21] = target: M-phase phosphoprotein 8 (Homo sapiens) (UniProt Q99549); experiment: qHTS Validation Assay for Inhibitors for MPP8 Chromodomain Interactions with Methylated Histone Tails (AID 488949);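 further: 50 nM MPP8 with 50 nM peptide preformed then compounds added for 30 min; AlphaScreen signal from MPP8 chromodomain bound to biotinylated H3K9me3 peptide; top concentration of the series differs between compounds; on the % scale 0 is the no-effect control and ±100 the full control effect; nearly all actives have a fitted effect of over 55% in size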
M-phase phosphoprotein 8 (Homo sapiens), sequence (Q99549 whole entry, looked up): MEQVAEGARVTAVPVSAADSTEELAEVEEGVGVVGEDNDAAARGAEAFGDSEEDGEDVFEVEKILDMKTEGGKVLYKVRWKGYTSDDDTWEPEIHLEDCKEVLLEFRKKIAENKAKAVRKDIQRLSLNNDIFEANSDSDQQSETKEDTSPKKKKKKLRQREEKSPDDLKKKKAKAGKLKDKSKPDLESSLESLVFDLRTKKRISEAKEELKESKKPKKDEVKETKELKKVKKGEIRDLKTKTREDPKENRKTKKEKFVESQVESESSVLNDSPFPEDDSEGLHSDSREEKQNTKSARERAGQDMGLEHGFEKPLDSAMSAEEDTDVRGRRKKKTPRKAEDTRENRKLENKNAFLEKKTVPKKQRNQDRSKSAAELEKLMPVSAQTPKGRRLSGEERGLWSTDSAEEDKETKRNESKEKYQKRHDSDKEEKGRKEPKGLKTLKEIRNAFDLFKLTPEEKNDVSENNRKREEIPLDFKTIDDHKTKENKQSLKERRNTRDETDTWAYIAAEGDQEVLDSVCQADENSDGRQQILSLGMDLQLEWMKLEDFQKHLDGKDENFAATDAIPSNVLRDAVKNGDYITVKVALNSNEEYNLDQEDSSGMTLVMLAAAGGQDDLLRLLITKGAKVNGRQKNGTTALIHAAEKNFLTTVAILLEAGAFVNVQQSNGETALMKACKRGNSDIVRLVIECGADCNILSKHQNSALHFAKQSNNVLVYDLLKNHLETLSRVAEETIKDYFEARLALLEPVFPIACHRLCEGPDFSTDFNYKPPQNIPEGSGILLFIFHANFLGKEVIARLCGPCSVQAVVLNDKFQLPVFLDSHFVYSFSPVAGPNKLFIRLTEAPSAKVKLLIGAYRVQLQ
Outline: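 50 nM MPP8 + 50 nM b-H3K9me3 peptide, PBS pH 7.4/0.01% Tween-20, 30 min RT; + cpd 30 min RT; + AlphaScreen donor/Ni-chelate acceptor beads 10 ug/mL final, 30 min dark; luminescence read.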

[22] = target: Transient receptor potential cation channel subfamily V member 1 (Homo sapiens) (UniProt Q8NER1); experiment: HTS Assay for Compounds that Act as Enhancers of the Vanilloid Receptor 1 (AID 488979); further: 0% is about no effect
Outline: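 TRPV1 cells loaded with Fluo-8 calcium dye; compound added and Ca2+ signal (ex 480/em 520 nm) followed 3 min, then capsaicin at EC20 added and read 2 more min to detect enhancement.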

[23] = target: Thyrotropin receptor (Homo sapiens) (UniProt P16473); experiment: qHTS Assay for Antagonists of the Thyroid Stimulating Hormone Receptor (AID 488980); further: series mostly up to about 58 µM; 0% is about no effect
Outline: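 Readout is cAMP by HTRF competition between cellular cAMP and cAMP-d2 for a cryptate-labelled antibody. Antagonism was assessed in TSHR-transfected HEK293 cells stimulated with 4 nM TSH (EC80, final) in the presence of RO 20-1724.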

[24] = target: Thyrotropin-releasing hormone receptor (Homo sapiens) (UniProt P34981); experiment: qHTS for Small Molecule Agonists and Allosteric Enhancers of Human TRH Receptor: Validation Screen for Agonists (AID 493127;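 active means calcium activation more than 3 SD above the typical response in the agonist read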;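 further: intracellular calcium rise by fluo-8 fluorescence before TRH EC20 addition; 0% is about no effect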); settings: TRH receptor agonist cell assay; at 2 µM; hits give high values
Thyrotropin-releasing hormone receptor (Homo sapiens), sequence (P34981 whole entry, looked up): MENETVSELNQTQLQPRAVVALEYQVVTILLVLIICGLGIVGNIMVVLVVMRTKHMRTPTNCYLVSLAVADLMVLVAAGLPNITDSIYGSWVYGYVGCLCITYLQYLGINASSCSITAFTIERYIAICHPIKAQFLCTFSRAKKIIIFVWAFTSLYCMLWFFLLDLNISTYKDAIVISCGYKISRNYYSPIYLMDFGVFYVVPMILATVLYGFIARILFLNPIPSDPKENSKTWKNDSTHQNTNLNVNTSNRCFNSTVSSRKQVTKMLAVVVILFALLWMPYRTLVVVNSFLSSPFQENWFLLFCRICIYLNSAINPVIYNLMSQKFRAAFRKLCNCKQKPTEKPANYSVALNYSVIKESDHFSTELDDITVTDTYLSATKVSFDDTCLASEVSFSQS
Outline: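 Gq-coupled calcium mobilization in TRHR cells after compound addition, monitored kinetically with fluo-8 dye on an FDSS reader.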

[25] = target: Galactokinase (Homo sapiens) (UniProt P51570); experiment: qHTS Validation Assay for Inhibitors of Human Galactokinase (GALK) (AID 493189); further: 0% is about no effect
Outline: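 5 nM GALK / 100 uM galactose / 35 uM ATP, 20 mM HEPES pH8.0, 5 mM MgCl2, 60 mM NaCl, 1 mM DTT, 0.01% BSA (final). RT 1 h; Kinase-Glo Plus luminescence.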

[26] = target: Voltage-gated inwardly rectifying potassium channel KCNH2 (Homo sapiens) (UniProt Q12809); experiment: qHTS Assay for Small Molecule Inhibitors of the Human hERG Channel Activity (AID 588834);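 further: potency means the concentration at half of the fitted maximal effect; lower thallium flux fluorescence means stronger hERG block; nearly all actives have a fitted effect of over 50% in size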
Outline: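 hERG-BacMam U2OS, 2000 cells/well; 0.7X FluxOR loading 1 hr RT dark; cpd ~10 min 37 °C; stim buffer; FDSS fluorescence 2 min @ 1 s; AC50 Hill fit.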

[27] = target: Rap guanine nucleotide exchange factor 3 (Homo sapiens) (UniProt O95398); experiment: Counterscreen qHTS for agonist of cAMP-regulated guanine nucleotide exchange factor 3 (EPAC1) (AID 1645889); further: % of control where 0% means no effect; nearly all actives have a fitted effect of over 40% in size
Outline: (§1)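 Rap1B–BODIPY-GDP (250 nM) with 50 uM GDP; compounds pin-transferred to 9.74 nM–152 uM final (activator) or from 7.32 nM upwards (inhibitor). Fluorescence Ex/Em 480/540 nm read at 5 and 30 min, then after adding cAMP or buffer, at room temperature.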

[28] = target: Ferritin light chain (Equus caballus) (UniProt P02791); experiment: qHTS Validation Assay for Identification of Novel General Anesthetics (AID 2323); further: series mostly up to about 77 µM; on the % scale 0 is the no-effect control and ±100 the full control effect
Ferritin light chain (Equus caballus), sequence (P02791 2-175 limits assumed): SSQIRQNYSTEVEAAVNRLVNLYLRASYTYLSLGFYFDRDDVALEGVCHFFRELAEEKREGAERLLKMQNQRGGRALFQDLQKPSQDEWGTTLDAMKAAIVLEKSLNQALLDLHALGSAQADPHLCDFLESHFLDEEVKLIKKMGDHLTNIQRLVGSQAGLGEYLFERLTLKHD
Outline: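 Fluorescence at 535 nm (excitation 380 nm) reported loss of 1-AMA binding to horse-spleen apoferritin (10 uM) in PBS with 50% saturated 1-aminoanthracene, after 10 min room-temperature incubation with compound; values from Hill fits of normalized response.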

[29] = target: RecQ-like DNA helicase BLM (Homo sapiens) (UniProt P54132); experiment: qHTS Validation Assay for Inhibitors of Bloom's syndrome helicase (BLM) (AID 2364);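 further: plate controls were DMSO vehicle for no effect and enzyme-free control for full effect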
Outline: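 50 nM BLM preincubated 15 min at room temperature with compound in pH 8.0 Tris buffer containing 2.5 ug/ml poly(dI-dC); started with 200 nM TAMRA/BHQ-2 forked duplex and 2 mM ATP (final). Unwinding read as TAMRA fluorescence increase, two reads 2 h apart.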

[30] = Validation screen for small molecules that induce DNA re-replication in MCF 10A normal breast cells (AID 463097); further: 0% is about no effect; nearly all actives have a fitted effect of over 60% in size
Outline: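 Image-based qHTS: normal breast cells are incubated with compound for 48 hr, stained with Hoechst, and scanned for total nuclear fluorescence. Compounds raising the fraction of nuclei with elevated DNA content count as re-replication inducers.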

[31] = Quantitative high throughput screen for delayed death inhibitors of the malarial parasite plastid, 96 hour incubation (AID 488745); further: potency means the concentration at half of the fitted maximal effect; nearly all actives have a fitted effect of over 70% in size
Outline: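 Growth of reporter-bearing P. falciparum in red cells is measured after 96 h with compound, covering two erythrocytic cycles. Luminescence from the integrated luciferase serves as the growth signal.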

[32] = Quantitative high throughput screen for delayed death inhibitors of the malarial parasite plastid, 48 hour incubation (AID 488752); further: potency means the concentration at half of the fitted maximal effect; nearly all actives have a fitted effect of over 65% in size
Outline: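 One parasite generation (48 h, 37 C, 5% CO2) of luciferase-reporter P. falciparum in erythrocytes is run with test compound; decreased luminescence indicates inhibited growth.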

[33] = Validation screen for small molecules that induce DNA re-replication in SW480 colon adenocarcinoma cells (AID 504364); further: 0% is about no effect
Outline: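 Cells are treated 48 hr with test compound, stained 40 min with Hoechst at 37 C, and scanned for nuclear fluorescence; compounds inducing re-replication increase nuclei with elevated intensity.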

[34] = target: Rap guanine nucleotide exchange factor 3 (Homo sapiens) (UniProt O95398); experiment: Counterscreen qHTS for antagonist of cAMP-regulated guanine nucleotide exchange factor 3 (EPAC1) (AID 1645888);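 further: fluorescence loss as bound BODIPY-GDP is released from Rap1B; % of control where 0% means no effect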
Outline: as §1

N#Cc1c(-c2ccccc2)no[n+]1[O-]
active: Potency [1] 0.398 µM | Potency [8] 3.98 µM | Potency [15] 10 µM | Potency [16] 12.6 µM | Potency [17] 14.1 µM | Potency [18] 10 µM | Potency [19] 11.2 µM | Potency [26] 5.01 µM
inactive: outcome [2] | Potency [3] > 46 µM | Potency [4] > 46 µM | Potency [5] | Potency [6] | outcome [7] | outcome [9] | outcome [10] | outcome [11] | outcome [12] | Potency [13] | outcome [14] | outcome [20] | Potency [21] | outcome [22] | outcome [23] | activation [24] 0.688% | outcome [25]

COc1ccc(C(NCC(=O)NC(C)c2ccc(Cl)cc2)c2ccccc2)cc1 (configuration not stated)
inactive: Potency [27]

C=C[C@@H]1CN2CC[C@@H]1C[C@@H]2[C@H](O)c1ccnc2ccc(OC)cc12
inactive: Potency [13] | outcome [14] | outcome [28] | outcome [20] | Potency [29] | Potency [30] | Potency [33]
active: Potency [31] 0.0165 µM | Potency [32] 0.0262 µM

O=C(COc1ccc(Cl)cc1Cl)NNC(=S)NCc1ccco1
inactive: Potency [34]
